{
  "source": "paper PMC5540273",
  "about": "(PLoS ONE, 2017);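 note: KINOMEscan kinase panel screen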",
  "data": [
    {"system": "MLK3", "conditions": "concentration: 1 μM, replicates: in singlicate; n = 1", "units": {"%Inh": "%"}, "values": [
      {"smiles": "c1ccc(-c2ccnc3[nH]ccc23)cc1", "note": "[SB-693578]", "%Inh": 0},
      {"smiles": "COc1ccc(Nc2nccc(N3CCC(NC(=O)C(C)c4ccc(Cl)cc4)C3)n2)cc1", "note": "(stereo not drawn) [GSK1379735]", "%Inh": 21},
      {"smiles": "Nc1nccc(-c2c(-c3ccc(F)cc3)ncn2C2CCN(Cc3ccccc3)CC2)n1", "note": "[SB-219980]", "%Inh": 0},
      {"smiles": "Cl.Cl.Cl.N#Cc1ccc(CCNc2nccc(-c3cccc(CN4CCNCC4)c3)n2)cc1", "note": "[GSK2137462]", "%Inh": 0},
      {"smiles": "Cc1cccc2c(-c3ccncn3)c(-c3ccc(F)cc3)nn12", "note": "[GW515532]", "%Inh": 4},
      {"smiles": "O=C(Nc1n[nH]c2nc(-c3cccs3)c(Br)cc12)C1CC1", "note": "[SB-735297]", "%Inh": 0},
      {"smiles": "CC(=O)c1c(C)c2cnc(Nc3ccn(C)n3)nc2n(C2CCCC2)c1=O", "%Inh": 0},
      {"smiles": "COc1cccc(NC(=O)Nc2ccc(C)c(-c3ccc(C(=O)Nc4ccncc4)cc3)c2)c1", "note": "[GSK1398474]", "%Inh": 31},
      {"smiles": "CCc1ccc(-c2ccc3c(c2)-c2n[nH]cc2S(=O)(=O)N3C)cc1", "%Inh": 0},
      {"smiles": "CNc1nc(-c2ccc3c(N)n[nH]c3c2)cc(N2C[C@@H](C(=O)Nc3ccccc3)CC[C@H]2C)n1", "note": "[GSK2298859]", "%Inh": 28},
      {"smiles": "COc1cccc(C2=C(Nc3cc(Cl)c(O)c(Cl)c3)C(=O)NC2=O)c1", "note": "[SB-390767]", "%Inh": 0},
      {"smiles": "Cn1cncc1C(=O)NC1CCN(c2ccnc(Nc3ccc(F)cc3)n2)C1", "note": "(stereo not drawn) [GSK1379717]", "%Inh": 0},
      {"smiles": "Fc1ccc(-c2nc3n(c2-c2ccncc2)CCS3)cc1", "note": "[GI98581]", "%Inh": 21},
      {"smiles": "CS(=O)(=O)CCNCc1nc(-c2ccc3ncnc(Nc4ccc(OCc5ccccc5)c(Cl)c4)c3c2)cs1.Cl", "note": "[GW582764]", "%Inh": 0},
      {"smiles": "COc1ccc(Nc2nccc(NCCNC(=O)Nc3cc(C)ccc3C)n2)cc1", "note": "[GSK1379899]", "%Inh": 5},
      {"smiles": "O=c1cc(N2CCOCC2)nc2n(Cc3cccc(Cl)c3Cl)c3ccccc3n12", "note": "[GSK2299009]", "%Inh": 36},
      {"smiles": "FC(F)(F)c1ccccc1-c1cc(-c2c[nH]nc2-c2ccccn2)ccn1", "note": "[GW679396]", "%Inh": 1},
      {"smiles": "Cn1cncc1-c1cc2c(Nc3ccc(OCc4ccccc4)cc3)ncnc2cn1", "note": "[GW281179]", "%Inh": 15},
      {"smiles": "COc1ccc(CSc2nnc(-c3ccc4c(c3)CCO4)o2)cc1", "%Inh": 0},
      {"smiles": "CC(=O)c1cccc(NC(=O)NC2CCN(c3ccnc(Nc4ccc(F)cc4)n3)C2)c1", "note": "(stereo not drawn) [GSK1379710]", "%Inh": 3},
      {"smiles": "CNc1cc(-c2ccc3c(N)n[nH]c3c2)nc(N)n1", "note": "[GSK2224810]", "%Inh": 2},
      {"smiles": "Cc1nccc(-c2c(-c3ccc(F)cc3)ncn2CCCN2CCOCC2)n1.Cl", "note": "[SB-282975]", "%Inh": 25},
      {"smiles": "Cc1ccccc1-c1cc(-c2c[nH]nc2-c2ccccn2)ccn1", "note": "[GW680061]", "%Inh": 0},
      {"smiles": "COc1nccc(-c2c(-c3ccc(F)cc3)ncn2CCCN2CCOCC2)n1", "note": "[SB-282852]", "%Inh": 0},
      {"smiles": "Cc1ccc(-c2nc(Nc3ccncc3)c3ccccc3n2)s1", "note": "[GSK189015]", "%Inh": 5},
      {"smiles": "Nc1cccc(-c2ccc3c(N)n[nH]c3c2)n1", "note": "[GSK2192730]", "%Inh": 0},
      {"smiles": "COC(=O)C(NC(=O)NC1CCN(c2ccnc(Nc3ccc(F)cc3)n2)C1)c1ccccc1", "note": "(stereo not drawn) [GSK1379712]", "%Inh": 6},
      {"smiles": "CN1c2ccc(-c3ccc(C(N)=O)cc3)cc2-c2[nH]ncc2S1(=O)=O", "%Inh": 3},
      {"smiles": "CC(=O)c1c(C)c2cnc(Nc3ccc(N4CCNCC4)cn3)nc2n(C2CCCC2)c1=O", "%Inh": 0},
      {"smiles": "CS(=O)(=O)Cc1ccc(Nc2nccc(-c3c(-c4cccc(NC(=O)C5CCCCC5)c4)nn4ncccc34)n2)cc1", "note": "[GSK350559]", "%Inh": 13},
      {"smiles": "Cc1ccc(NC(=O)Nc2ccccc2)cc1-c1ccc(C(=O)Nc2ccncc2)cc1", "note": "[GSK1398471]", "%Inh": 4},
      {"smiles": "NS(=O)(=O)c1cccc(N/C=C2\\C(=O)Nc3ccc(S(=O)(=O)Cc4c(Cl)cccc4Cl)cc32)c1", "note": "[GSK398099]", "%Inh": 0},
      {"smiles": "COc1ccc2cc(-c3nc(-c4ccccc4C(C)C)[nH]c3-c3ccncc3)ccc2c1", "note": "[SB-660566]", "%Inh": 0},
      {"smiles": "O=C(Nc1n[nH]c2cc(-c3ccsc3)ccc12)C1CC1", "note": "[SB-732932]", "%Inh": 0},
      {"smiles": "COc1cccc(CNC(=O)NC2CCN(c3ccnc(Nc4ccc(F)cc4)n3)C2)c1", "note": "(stereo not drawn) [GSK1379723]", "%Inh": 0},
      {"smiles": "Cc1cnc(N)c(/C=C/c2cncc(C(=O)NCCc3ccc(Cl)cc3Cl)c2)c1.Cl", "note": "[GSK190937]", "%Inh": 0}
    ]},
    {"system": "MRCKA", "conditions": "concentration: 1 μM, replicates: in singlicate; n = 1", "units": {"%Inh": "%"}, "values": [
      {"smiles": "c1ccc(-c2ccnc3[nH]ccc23)cc1", "note": "[SB-693578]", "%Inh": 15},
      {"smiles": "COc1ccc(Nc2nccc(N3CCC(NC(=O)C(C)c4ccc(Cl)cc4)C3)n2)cc1", "note": "(stereo not drawn) [GSK1379735]", "%Inh": 15},
      {"smiles": "Nc1nccc(-c2c(-c3ccc(F)cc3)ncn2C2CCN(Cc3ccccc3)CC2)n1", "note": "[SB-219980]", "%Inh": 0},
      {"smiles": "Cl.Cl.Cl.N#Cc1ccc(CCNc2nccc(-c3cccc(CN4CCNCC4)c3)n2)cc1", "note": "[GSK2137462]", "%Inh": 48},
      {"smiles": "Cc1cccc2c(-c3ccncn3)c(-c3ccc(F)cc3)nn12", "note": "[GW515532]", "%Inh": 0},
      {"smiles": "O=C(Nc1n[nH]c2nc(-c3cccs3)c(Br)cc12)C1CC1", "note": "[SB-735297]", "%Inh": 16},
      {"smiles": "CC(=O)c1c(C)c2cnc(Nc3ccn(C)n3)nc2n(C2CCCC2)c1=O", "%Inh": 0},
      {"smiles": "COc1cccc(NC(=O)Nc2ccc(C)c(-c3ccc(C(=O)Nc4ccncc4)cc3)c2)c1", "note": "[GSK1398474]", "%Inh": 13},
      {"smiles": "CCc1ccc(-c2ccc3c(c2)-c2n[nH]cc2S(=O)(=O)N3C)cc1", "%Inh": 0},
      {"smiles": "CNc1nc(-c2ccc3c(N)n[nH]c3c2)cc(N2C[C@@H](C(=O)Nc3ccccc3)CC[C@H]2C)n1", "note": "[GSK2298859]", "%Inh": 10},
      {"smiles": "COc1cccc(C2=C(Nc3cc(Cl)c(O)c(Cl)c3)C(=O)NC2=O)c1", "note": "[SB-390767]", "%Inh": 0},
      {"smiles": "Cn1cncc1C(=O)NC1CCN(c2ccnc(Nc3ccc(F)cc3)n2)C1", "note": "(stereo not drawn) [GSK1379717]", "%Inh": 2},
      {"smiles": "Fc1ccc(-c2nc3n(c2-c2ccncc2)CCS3)cc1", "note": "[GI98581]", "%Inh": 2},
      {"smiles": "CS(=O)(=O)CCNCc1nc(-c2ccc3ncnc(Nc4ccc(OCc5ccccc5)c(Cl)c4)c3c2)cs1.Cl", "note": "[GW582764]", "%Inh": 3},
      {"smiles": "COc1ccc(Nc2nccc(NCCNC(=O)Nc3cc(C)ccc3C)n2)cc1", "note": "[GSK1379899]", "%Inh": 1},
      {"smiles": "O=c1cc(N2CCOCC2)nc2n(Cc3cccc(Cl)c3Cl)c3ccccc3n12", "note": "[GSK2299009]", "%Inh": 24},
      {"smiles": "FC(F)(F)c1ccccc1-c1cc(-c2c[nH]nc2-c2ccccn2)ccn1", "note": "[GW679396]", "%Inh": 0},
      {"smiles": "Cn1cncc1-c1cc2c(Nc3ccc(OCc4ccccc4)cc3)ncnc2cn1", "note": "[GW281179]", "%Inh": 21},
      {"smiles": "COc1ccc(CSc2nnc(-c3ccc4c(c3)CCO4)o2)cc1", "%Inh": 0},
      {"smiles": "CC(=O)c1cccc(NC(=O)NC2CCN(c3ccnc(Nc4ccc(F)cc4)n3)C2)c1", "note": "(stereo not drawn) [GSK1379710]", "%Inh": 20},
      {"smiles": "CNc1cc(-c2ccc3c(N)n[nH]c3c2)nc(N)n1", "note": "[GSK2224810]", "%Inh": 6},
      {"smiles": "Cc1nccc(-c2c(-c3ccc(F)cc3)ncn2CCCN2CCOCC2)n1.Cl", "note": "[SB-282975]", "%Inh": 23},
      {"smiles": "Cc1ccccc1-c1cc(-c2c[nH]nc2-c2ccccn2)ccn1", "note": "[GW680061]", "%Inh": 0},
      {"smiles": "COc1nccc(-c2c(-c3ccc(F)cc3)ncn2CCCN2CCOCC2)n1", "note": "[SB-282852]", "%Inh": 12},
      {"smiles": "Cc1ccc(-c2nc(Nc3ccncc3)c3ccccc3n2)s1", "note": "[GSK189015]", "%Inh": 24},
      {"smiles": "Nc1cccc(-c2ccc3c(N)n[nH]c3c2)n1", "note": "[GSK2192730]", "%Inh": 0},
      {"smiles": "COC(=O)C(NC(=O)NC1CCN(c2ccnc(Nc3ccc(F)cc3)n2)C1)c1ccccc1", "note": "(stereo not drawn) [GSK1379712]", "%Inh": 10},
      {"smiles": "CN1c2ccc(-c3ccc(C(N)=O)cc3)cc2-c2[nH]ncc2S1(=O)=O", "%Inh": 0},
      {"smiles": "CC(=O)c1c(C)c2cnc(Nc3ccc(N4CCNCC4)cn3)nc2n(C2CCCC2)c1=O", "%Inh": 0},
      {"smiles": "CS(=O)(=O)Cc1ccc(Nc2nccc(-c3c(-c4cccc(NC(=O)C5CCCCC5)c4)nn4ncccc34)n2)cc1", "note": "[GSK350559]", "%Inh": 0},
      {"smiles": "Cc1ccc(NC(=O)Nc2ccccc2)cc1-c1ccc(C(=O)Nc2ccncc2)cc1", "note": "[GSK1398471]", "%Inh": 5},
      {"smiles": "NS(=O)(=O)c1cccc(N/C=C2\\C(=O)Nc3ccc(S(=O)(=O)Cc4c(Cl)cccc4Cl)cc32)c1", "note": "[GSK398099]", "%Inh": 15},
      {"smiles": "COc1ccc2cc(-c3nc(-c4ccccc4C(C)C)[nH]c3-c3ccncc3)ccc2c1", "note": "[SB-660566]", "%Inh": 4},
      {"smiles": "O=C(Nc1n[nH]c2cc(-c3ccsc3)ccc12)C1CC1", "note": "[SB-732932]", "%Inh": 13},
      {"smiles": "COc1cccc(CNC(=O)NC2CCN(c3ccnc(Nc4ccc(F)cc4)n3)C2)c1", "note": "(stereo not drawn) [GSK1379723]", "%Inh": 29},
      {"smiles": "Cc1cnc(N)c(/C=C/c2cncc(C(=O)NCCc3ccc(Cl)cc3Cl)c2)c1.Cl", "note": "[GSK190937]", "%Inh": 5}
    ]}
  ]
}
